Assay results taken from PubChem BioAssay AID624151 (Broad Institute, 2012).
The whole screen tested about 28,000 compounds, of which about 410 (1.5%) were called active. The sample holds actives, similar compounds and a random draw of the others, so the mix is not that of the screen. A number with no mark means an inactive call. Cut-off read from the data, not from the text of the source: active = activation above about 52%; inconclusive = no clear call, values can overlap the other calls; inactive = below that.

experiment: mutant p53 pathway re-activators, primary screen, cell-based, SW480, luciferase, single point, HTS (AID 624151); settings: SW480 PUMA-promoter luciferase, p53 mutant reactivation; at 9.98 µM; hits give high values

Which activation does the source give for `CC(=O)OC[C@H]1O[C@@H](Oc2c(-c3ccc(O)c(O)c3)oc3cc(O)cc(O)c3c2=O)[C@H](O)[C@@H](O)[C@@H]1O` here?
The activation was 7.83%.

Which activation does the source give for `CN(C)CCNc1oc(COc2ccc(F)cc2)nc1C#N` here?
The activation was -4.45%.

For `COC(=O)Cc1c(C)nc2nc(COc3ccccc3)[nH]n2c1=O`, which activation is on record?
The activation was 10.4%.

For `CCc1ccccc1NC(=O)COc1cc(O)c2c(=O)cc(-c3ccccc3)oc2c1`, which activation is on record?
Its activation is -9.5%.

With `COc1ccc(OC)c(NC(=O)CSc2n[nH]c(-c3ccncc3)n2)c1` as the molecule, how does the activation read?
Its activation is -8.93%.

With `Cc1ccc(-c2nc3cc(NC(=O)COc4ccc([N+](=O)[O-])cc4)ccc3o2)cc1C` as the molecule, how does the activation read?
Its activation is 21.6%.

With `C[C@@H]1CN([C@H](C)CO)S(=O)(=O)c2ccc(C#CC3CC3)cc2O[C@H]1CN(C)C(=O)C1CCCCC1` as the molecule, how does the activation read?
The activation was -13.7%.

For `Cc1ccc(C(=O)Oc2ccc(C(=O)CSc3nc4ccccc4o3)cc2)cc1`, which activation is on record?
The activation was 45.6%.

For `Cc1cc(C)c2oc(-c3cccc(NC(=O)COc4ccc(Br)cc4)c3C)nc2c1`, which activation is on record?
Its activation is -29.6%.

With `O=C1c2ccccc2C(=O)N1CCCn1c2ccccc2c2nc3ccc([N+](=O)[O-])cc3cc21` as the molecule, how does the activation read?
The activation was 9.36%.

Which activation does the source give for `COCC#Cc1cnc2c(c1)C(=O)N([C@@H](C)CO)C[C@@H](C)[C@H](CN(C)C(=O)c1cnccn1)O2` here?
Its activation is 2.72%.

Which activation does the source give for `C[C@@H]1CN([C@H](C)CO)C(=O)c2cc(C#Cc3cccnc3)cnc2O[C@@H]1CN(C)Cc1ccc(F)cc1` here?
Its activation is 5.15%.

Which activation does the source give for `COc1cccc(C#Cc2cnc3c(c2)C(=O)N([C@@H](C)CO)C[C@H](C)[C@@H](CN(C)C(=O)C2CCC2)O3)c1` here?
Its activation is 9.52%.

With `CCCC#Cc1cnc2c(c1)C(=O)N([C@H](C)CO)C[C@H](C)[C@@H](CN(C)C(=O)c1cccnc1)O2` as the molecule, how does the activation read?
The activation was 2.84%.

Which activation does the source give for `O=C(CS(=O)(=O)c1ccccc1)Nc1ccc2c(c1)OCCO2` here?
The activation was 61.6% (active).

For `O=C(NCc1ccccn1)c1ccccc1C(=O)c1ccccc1`, which activation is on record?
Its activation is -9.74%.

For `O=C(CSc1ncnc2sc3c(c12)CCCC3)Nc1ccc(F)c(Cl)c1`, which activation is on record?
Its activation is 0.113%.

With `COc1ccccc1-c1cnc2c(c1)C(=O)N([C@@H](C)CO)C[C@@H](C)[C@@H](CN(C)C(=O)c1cccnc1)O2` as the molecule, how does the activation read?
The activation was 2.65%.

Which activation does the source give for `C[C@H]1CN([C@@H](C)CO)C(=O)c2cc(C3=CCCC3)cnc2O[C@H]1CN(C)Cc1ccccc1C(=O)O` here?
Its activation is 16.5%.

For `COc1ccc(NC(=O)Cn2cnc3sc(C)c(C)c3c2=O)cc1`, which activation is on record?
The activation was 4.48%.

Which activation does the source give for `COc1cc(NC(=S)NCCN2CCOCC2)c(OC)cc1Cl` here?
The activation was -5.79%.

For `CCCN(C)C[C@@H]1Oc2cc(-c3cccc(C#N)c3)ccc2S(=O)(=O)N([C@@H](C)CO)C[C@@H]1C`, which activation is on record?
The activation was 2.45%.

With `CCOC(=O)c1c(NC(=O)C(C)Oc2ccc3c(C)cc(=O)oc3c2)sc2c1CCC2` (stereo unspecified) as the molecule, how does the activation read?
Its activation is 18.5%.

Which activation does the source give for `CC(NS(=O)(=O)c1ccc(F)cc1)C(=O)Nc1ccc(I)cc1` (stereo unspecified) here?
The activation was -13.8%.

For `CCOc1csc2nc(C)cc(C)c12`, which activation is on record?
The activation was 7.54%.

Which activation does the source give for `C[C@H]1CN([C@@H](C)CO)C(=O)c2cc(-c3ccc(C#N)cc3)cnc2O[C@@H]1CN(C)Cc1ccncc1` here?
The activation was -0.372%.

With `Cc1ccc(-c2nnc(SCC(=O)Nc3ccccc3OC(F)F)o2)cc1` as the molecule, how does the activation read?
Its activation is 102% (active).

With `C/C=C/c1cnc2c(c1)C(=O)N([C@@H](C)CO)C[C@H](C)[C@@H](CN(C)C(=O)C1CC1)O2` as the molecule, how does the activation read?
Its activation is -5.73%.

For `CNC[C@H]1Oc2cc(C#CC(C)(C)O)ccc2S(=O)(=O)N([C@@H](C)CO)C[C@@H]1C`, which activation is on record?
The activation was 15.9%.

With `O=C(Nc1ccc(-c2nc3ccccc3o2)c(O)c1)c1ncn[nH]1` as the molecule, how does the activation read?
The activation was -35%.

With `Nc1nnc(SCC(=O)Nc2ccc(F)c(Cl)c2)s1` as the molecule, how does the activation read?
The activation was -1.2%.

Which activation does the source give for `COCC#Cc1cnc2c(c1)C(=O)N([C@H](C)CO)C[C@H](C)[C@H](CN(C)C(=O)CCN1CCCCC1)O2` here?
Its activation is 6.72%.

Which activation does the source give for `COc1cc(NC(=O)COc2ccccc2Br)c(OC)cc1Cl` here?
Its activation is 132% (active).

Which activation does the source give for `O=C(CSc1nnc(-c2ccncc2)n1-c1ccccc1)Nc1ccc(Cl)c(Cl)c1` here?
The activation was 16.3%.

Which activation does the source give for `COc1ccc(OC)c2c1CC(C)(C)N=C2SC` here?
The activation was -18.5%.

For `COc1c(O)cc2oc(-c3ccc(O)c(O)c3)cc(=O)c2c1O`, which activation is on record?
Its activation is 89.5% (active).

Which activation does the source give for `C[C@@H]1CN([C@@H](C)CO)S(=O)(=O)c2ccc(C#CCC3CCCC3)cc2O[C@H]1CN(C)Cc1ccc(C(=O)O)cc1` here?
The activation was -0.35%.

Which activation does the source give for `Cc1ccc(C(=O)O)cc1S(=O)(=O)NCCCO` here?
The activation was -7.19%.

Which activation does the source give for `CCc1cc(C(=O)OC)c(NC(=S)Nc2ccc(OC)cc2[N+](=O)[O-])s1` here?
The activation was 62.7% (active).

With `CCCC#Cc1cnc2c(c1)C(=O)N([C@H](C)CO)C[C@H](C)[C@H](CN(C)S(=O)(=O)c1cn(C)cn1)O2` as the molecule, how does the activation read?
The activation was 5.56%.

For `COc1ccc(Cl)cc1NC(=O)CSc1nnc(-c2ccc(Cl)c(Cl)c2)n1C`, which activation is on record?
The activation was 1.7%.

For `CC(C)Cc1nc(SCC(=O)Nc2ccc3ccccc3c2)n[nH]1`, which activation is on record?
Its activation is 9.32%.

For `C[C@@H]1CCCCO[C@H](CN(C)S(C)(=O)=O)[C@@H](C)CN([C@H](C)CO)C(=O)c2cc(NS(=O)(=O)c3ccc(Cl)cc3)ccc2O1`, which activation is on record?
The activation was 2.27%.

Which activation does the source give for `Cc1nc(SCC(=O)Nc2ccc(C(=O)O)cc2)[nH]c(=O)c1C` here?
Its activation is -11.8%.

Which activation does the source give for `Cc1ccn2c(NC(=O)C(C)(C)Oc3ccc(Cl)cc3)c(-c3ccc(F)cc3)nc2c1` here?
The activation was -19%.

For `COc1ccc(NC(=O)C(C)N2c3cccc4cccc(c34)S2(=O)=O)c(OC)c1` (stereo unspecified), which activation is on record?
Its activation is -6.27%.

For `Cc1cc(=O)oc2cc(OC(C)C(=O)Nc3ccc(N4CCOCC4)cc3)ccc12` (stereo unspecified), which activation is on record?
The activation was 7.05%.

For `CN(c1ccc(C(=O)NCc2ccccn2)cc1)S(C)(=O)=O`, which activation is on record?
The activation was 5.75%.

With `COc1ccccc1NC(=O)N(C)C[C@@H]1Oc2ncc(Br)cc2C(=O)N([C@@H](C)CO)C[C@@H]1C` as the molecule, how does the activation read?
The activation was 3.31%.

With `COc1ccc(N(CC(=O)Nc2ccccc2F)S(C)(=O)=O)cc1` as the molecule, how does the activation read?
Its activation is -10.8%.

For `COC(=O)c1cc(OC)c(OC)cc1NC(=O)c1cc(-c2ccc(C)o2)nc2ccccc12`, which activation is on record?
The activation was 21.7%.

With `CCc1ccccc1NC(=O)CSc1nnc(N)s1` as the molecule, how does the activation read?
Its activation is 10.1%.

With `CC(C)c1cnc(NC(=O)Cc2ccccc2)s1` as the molecule, how does the activation read?
The activation was 118% (active).

For `CCn1cc(CNC(=S)Nc2cc(OC)ccc2OC)cn1`, which activation is on record?
The activation was -10.5%.

For `Cc1ccccc1-n1c(C)cc(/C=C2\NC(=O)NC2=O)c1C`, which activation is on record?
The activation was 22.9%.

With `Cc1ccc(NC(=O)COc2ccccc2C)c([N+](=O)[O-])c1` as the molecule, how does the activation read?
The activation was 109% (active).

For `C[C@H](CO)N1C[C@H](C)[C@H](CN(C)C(=O)c2cnccn2)Oc2cc(C3=CCCC3)ccc2S1(=O)=O`, which activation is on record?
Its activation is 3.46%.

With `CCn1c(SCC(=O)O)nc2sc3c(c2c1=O)CC(C)(C)OC3` as the molecule, how does the activation read?
Its activation is 17.9%.

For `COc1ccc(NC(=O)COc2cc(C)c(Br)c(C)c2)c([N+](=O)[O-])c1`, which activation is on record?
The activation was -11.9%.

For `O=C(CSc1nnc(-c2ccncc2)n1-c1ccc(Cl)cc1)Nc1ccc(C(=O)O)cc1`, which activation is on record?
Its activation is 7.38%.

Which activation does the source give for `CC(=O)Oc1ccc(C(=O)N(C(=O)c2ccc(OC(C)=O)cc2)c2cc(C)ccn2)cc1` here?
The activation was 6.89%.

With `COc1ccccc1-c1cnc2c(c1)C(=O)N([C@H](C)CO)C[C@H](C)[C@@H](CN(C)CC1CCOCC1)O2` as the molecule, how does the activation read?
The activation was 5.27%.

Which activation does the source give for `Cc1csc2nc(SCC(=O)Nc3ccc([N+](=O)[O-])cc3)[nH]c(=O)c12` here?
The activation was 15.6%.

Which activation does the source give for `O=C(O)CCSc1nnc2c(n1)[nH]c1ccccc12` here?
The activation was -2.83%.

With `CCOc1ccc(NC(=O)Cn2c(=O)n(-c3ccc(Cl)cc3)c(=O)c3c4c(sc32)CCC4)cc1` as the molecule, how does the activation read?
The activation was -5.81%.

Which activation does the source give for `COc1cccc(C#Cc2cnc3c(c2)C(=O)N([C@@H](C)CO)C[C@H](C)[C@H](CN(C)CC2CC2)O3)c1` here?
The activation was 4.89%.

Which activation does the source give for `COC(=O)COc1cccc(NC(=O)c2cc(OC)c(OC)c(OC)c2)c1` here?
The activation was 9.43%.

With `Cc1ccc2c(c1)CCCN2S(=O)(=O)c1cc(OCC(N)=O)c(C)cc1Cl` as the molecule, how does the activation read?
The activation was -21.2%.

Which activation does the source give for `C[C@H](O)C#Cc1cnc2c(c1)C(=O)N([C@@H](C)CO)C[C@H](C)[C@H](CN(C)C(=O)c1ccccc1)O2` here?
The activation was 10.7%.

With `C[C@@H]1CN([C@@H](C)CO)C(=O)c2cc(/C=C/c3ccccc3)cnc2O[C@H]1CN(C)C(=O)Nc1ccc(C(F)(F)F)cc1` as the molecule, how does the activation read?
The activation was -18.8%.

With `CC(=O)Nc1ccc(NC(=O)CSc2nnc3c4cc(Br)ccc4n(C)c3n2)cc1` as the molecule, how does the activation read?
The activation was -24.7%.

With `COC(=O)c1cc(OC)c(OC)cc1NC(=O)COc1ccccc1Cl` as the molecule, how does the activation read?
The activation was 10.4%.

With `CC(C)(C)c1ccc(OCC(=O)Nc2cccc(NC(=O)c3ccccc3)c2)cc1` as the molecule, how does the activation read?
Its activation is 39.6%.

With `COCC#Cc1ccc2c(c1)O[C@@H](CN(C)Cc1ccccn1)[C@@H](C)CN([C@@H](C)CO)S2(=O)=O` as the molecule, how does the activation read?
Its activation is 5.92%.

For `Cc1cc(C)c(C)c(Oc2coc3cc(OCC(=O)Nc4ccccc4Cl)ccc3c2=O)c1`, which activation is on record?
Its activation is -8.1%.

Which activation does the source give for `Cc1ccnc(NCc2ccc(N(C)C)cc2)c1` here?
The activation was 45.6%.

With `CCCC#Cc1ccc2c(c1)O[C@@H](CN(C)CC1CC1)[C@@H](C)CN([C@H](C)CO)S2(=O)=O` as the molecule, how does the activation read?
The activation was 1.22%.

With `O=C(CS(=O)(=O)c1ccccc1)Nc1ccccc1O` as the molecule, how does the activation read?
Its activation is 7.6%.

For `C[C@H](CO)N1C[C@H](C)[C@H](CN(C)Cc2cccc(C(=O)O)c2)Oc2ncc(-c3ccccc3F)cc2C1=O`, which activation is on record?
The activation was 5.45%.

With `CC(C)(C)c1ccc(OCC(=O)NCc2ccccn2)c(Br)c1` as the molecule, how does the activation read?
The activation was 94.5% (active).

With `COc1ccccc1-c1nnc(SCC(=O)Nc2ccccc2)o1` as the molecule, how does the activation read?
Its activation is 28.3%.
